Test results taken from PubChem BioAssay (NCI).
The panel holds about 83,000 compounds, 20% with a hit somewhere; the sample as a whole holds those more often.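 Values shown are percent growth following 48 h exposure of cells in 96-well plates to a single concentration of compound; below 10 was considered active.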 Activity calls are given as the source filed them.

What was measured:
Experiment in all cases: NCI-60 one-dose screen, 48 h (100 = growth as untreated, 0 = no growth, -100 = all killed)
Details in all cases: 10 µM unless noted
NCI-H23 lung = test system: NCI-H23 lung
NCI-H226 lung = test system: NCI-H226 lung
NCI-H322M lung = test system: NCI-H322M lung
HOP-62 NSCLC = test system: HOP-62 NSCLC
NCI-H460 lung = test system: NCI-H460 lung
HOP-92 NSCLC = test system: HOP-92 NSCLC
NCI-H522 lung = test system: NCI-H522 lung
A549/ATCC NSCLC = test system: A549/ATCC NSCLC
786-0 renal = test system: 786-0 renal
COLO 205 colon = test system: COLO 205 colon

Measured: growth

CCN1C(=O)N(CC)C2C1NC(=S)N2/N=C/C=C/c1ccccc1 (stereo not given)
inactive: NCI-H23 lung 21.4% | NCI-H322M lung 46.1% | HOP-62 NSCLC 29.3% | HOP-92 NSCLC 27.8% | A549/ATCC NSCLC 16.9% | 786-0 renal 25.6%
active: NCI-H226 lung -10.1% | NCI-H460 lung 5.19% | NCI-H522 lung -2.87% | COLO 205 colon -30.4%

Cc1ccc2nc(/C=C/c3ccc(N(C)C)cc3)cc(C)c2c1
inactive: NCI-H23 lung 42.1% | NCI-H226 lung 64.8% | NCI-H322M lung 70.9% | HOP-62 NSCLC 32.4% | NCI-H460 lung 15.1% | HOP-92 NSCLC 25.7% | NCI-H522 lung 25.1% | A549/ATCC NSCLC 52.3% | 786-0 renal 35.1% | COLO 205 colon 23.5%

O=C1C=CC2(O)OC(c3ccccc3)CC(=O)C2=C1O (stereo not given)
inactive: NCI-H23 lung 79.2% | NCI-H226 lung 99.7% | NCI-H322M lung 90% | HOP-62 NSCLC 86.5% | NCI-H460 lung 93.6% | HOP-92 NSCLC 93.8% | A549/ATCC NSCLC 85.6% | 786-0 renal 93.6% | COLO 205 colon 118%
active: NCI-H522 lung -17%

CC/C(=C(/c1ccc(Cl)cc1)c1ccc(OCCN(CC)CC)cc1)c1ccc(OC)cc1
inactive: NCI-H23 lung 48.7% | NCI-H226 lung 80.5% | NCI-H322M lung 66.9% | HOP-62 NSCLC 89.2% | NCI-H460 lung 16.6% | HOP-92 NSCLC 51.7% | NCI-H522 lung 66.6% | A549/ATCC NSCLC 48.8% | 786-0 renal 49.5% | COLO 205 colon 22.2%

CCC(C)C(N)C(=O)NC(CC(C)C)C(=O)N1CCCC1C(=O)NC(Cc1c[nH]c2ccccc12)C(=O)NC(CCCCN)C(=O)NC(Cc1c[nH]c2ccccc12)C(=O)N1CCCC1C(=O)NC(Cc1c[nH]c2ccccc12)C(=O)NC(Cc1c[nH]c2ccccc12)C(=O)N1CCCC1C(=O)NC(Cc1c[nH]c2ccccc12)C(=O)NC(CCCNC(=N)N)C(=O)NC(CCCNC(=N)N)C(N)=O (stereo not given)
inactive: NCI-H23 lung 104% | NCI-H226 lung 112% | NCI-H322M lung 100% | HOP-62 NSCLC 103% | NCI-H460 lung 107% | HOP-92 NSCLC 86.2% | NCI-H522 lung 97.7% | A549/ATCC NSCLC 106% | 786-0 renal 102% | COLO 205 colon 97.2%

CCOC(=O)c1c2c(n3ccc(NC(=O)CCN4CCCC4)cc13)C(=O)c1ncccc1C2=O
inactive: NCI-H226 lung 63.6% | HOP-92 NSCLC 56.2% | COLO 205 colon 15.4%
active: NCI-H23 lung -72.5% | NCI-H322M lung -76.7% | HOP-62 NSCLC -68.5% | NCI-H460 lung -79.9% | NCI-H522 lung -37% | A549/ATCC NSCLC -66.6% | 786-0 renal -88.2%

C=C(CNCCO)[C@@H]1CC[C@]2(CO)CC[C@]3(C)[C@H](CC[C@@H]4[C@@]5(C)CCC(NCCO)C(C)(C)[C@@H]5CC[C@]43C)[C@@H]12 (stereo not given in full)
inactive: NCI-H23 lung 95.5% | NCI-H226 lung 96.5% | NCI-H322M lung 89.2% | HOP-62 NSCLC 93.4% | NCI-H460 lung 50.3% | HOP-92 NSCLC 65.5% | NCI-H522 lung 66.6% | A549/ATCC NSCLC 61.4% | 786-0 renal 67.4% | COLO 205 colon 62.5%

C/C=C(/C)C(=O)O[C@@H]1CC(C)(C)CC2C34OC(=O)[C@@]21CC[C@@]3(C)[C@]1(C)CCC2C(C)(C)C(=O)CC[C@]2(C)C1C[C@@H]4O (stereo not given in full)
active: HOP-92 NSCLC 2.1%
inactive: NCI-H23 lung 73.5% | NCI-H226 lung 58.6% | NCI-H322M lung 70.2% | HOP-62 NSCLC 74.3% | NCI-H460 lung 42.4% | NCI-H522 lung 72.1% | A549/ATCC NSCLC 63.1% | 786-0 renal 74.7% | COLO 205 colon 56.1%

CC(C)(C)[C@H](OCc1cn([C@H]2C[C@@H](O)[C@@H](CO)O2)c(=O)[nH]c1=O)c1ccc(C#Cc2ccccc2)cc1[N+](=O)[O-]
inactive: NCI-H23 lung 90.2% | NCI-H226 lung 99.3% | NCI-H322M lung 47.6% | HOP-62 NSCLC 86% | NCI-H460 lung 10.1% | HOP-92 NSCLC 58.1% | NCI-H522 lung 45% | A549/ATCC NSCLC 46.5% | 786-0 renal 27.8% | COLO 205 colon 79.1%

COC(=O)c1cc(-c2cc(OC)c(OC)c(OC)c2)[nH]c1N/N=C/c1c(Cl)cccc1Cl
inactive: NCI-H226 lung 72.5% | NCI-H322M lung 45.3% | A549/ATCC NSCLC 28.1% | COLO 205 colon 56.1%
active: NCI-H23 lung -15.6% | HOP-62 NSCLC -43.9% | NCI-H460 lung 2.31% | HOP-92 NSCLC -34.8% | NCI-H522 lung -45.3% | 786-0 renal -44.4%

CCOC(=O)C1=C(C)N(C)C(=O)N(C)C1c1ccccc1 (stereo not given)
inactive: NCI-H23 lung 96.7% | NCI-H226 lung 93.3% | NCI-H322M lung 98.6% | HOP-62 NSCLC 81.7% | NCI-H460 lung 101% | HOP-92 NSCLC 78.5% | NCI-H522 lung 86.9% | A549/ATCC NSCLC 104% | 786-0 renal 100% | COLO 205 colon 98.5%

O=c1cc(-c2nccc3c2[nH]c2ccccc23)c2cc(Cl)ccc2o1
inactive: NCI-H23 lung 60.7% | NCI-H226 lung 49.5% | NCI-H322M lung 81.6% | HOP-62 NSCLC 32.7% | NCI-H460 lung 21.5% | HOP-92 NSCLC 26.1% | NCI-H522 lung 14.4% | A549/ATCC NSCLC 42.3% | 786-0 renal 27.9% | COLO 205 colon 68.7%

COc1ccc(S(=O)(=O)Oc2ccc(-c3sc4cc(OS(=O)(=O)c5ccc(OC)cc5)ccc4c3C(=O)c3ccc(OCCN4CCCCC4)cc3)cc2)cc1
inactive: NCI-H23 lung 104% | NCI-H226 lung 104% | NCI-H322M lung 98.5% | HOP-62 NSCLC 95.8% | NCI-H460 lung 105% | HOP-92 NSCLC 108% | NCI-H522 lung 91.4% | A549/ATCC NSCLC 88.2% | 786-0 renal 93% | COLO 205 colon 109%

COc1ccccc1-c1nc2ccc3[nH]ncc3c2c2c1CCCC2
inactive: NCI-H23 lung 69% | NCI-H226 lung 81.4% | NCI-H322M lung 82.8% | HOP-62 NSCLC 61.2% | NCI-H460 lung 82.5% | HOP-92 NSCLC 70.5% | NCI-H522 lung 55% | A549/ATCC NSCLC 65.2% | 786-0 renal 67.7% | COLO 205 colon 74.7%

CC1=C(C(=O)c2ccccc2)C(c2ccc3c(c2)OCO3)NC(=S)N1 (stereo not given)
inactive: NCI-H23 lung 48% | NCI-H226 lung 66.5% | NCI-H322M lung 67.7% | HOP-62 NSCLC 51.8% | HOP-92 NSCLC 92.3% | NCI-H522 lung 38.3% | A549/ATCC NSCLC 40.3% | 786-0 renal 58.9% | COLO 205 colon 47.6%
active: NCI-H460 lung 8.05%

O=C(Nc1ccc(Cl)cc1)C1=NCCCCN1
inactive: NCI-H23 lung 92% | NCI-H226 lung 84.7% | NCI-H322M lung 83.5% | HOP-62 NSCLC 70.7% | NCI-H460 lung 86.3% | HOP-92 NSCLC 89.9% | NCI-H522 lung 82.6% | A549/ATCC NSCLC 92.6% | 786-0 renal 99.9% | COLO 205 colon 99.6%

C=C(C)[C@@H]1CC[C@]2(C#N)CC[C@]3(C)[C@H](CC[C@@H]4[C@@]5(C)CCCNC(C)(C)[C@@H]5CC[C@]43C)[C@@H]12
inactive: NCI-H23 lung 82.7% | NCI-H226 lung 96.6% | NCI-H322M lung 88.7% | HOP-62 NSCLC 113% | NCI-H460 lung 11.1% | HOP-92 NSCLC 51% | NCI-H522 lung 91.5% | A549/ATCC NSCLC 73.2% | 786-0 renal 84.5%
active: COLO 205 colon -67.8%

O=C(Nc1ncc(Cc2ccccc2)s1)c1ccc2c(c1)OCCO2
inactive: NCI-H23 lung 30.8% | NCI-H226 lung 12.8% | NCI-H322M lung 50.1% | HOP-62 NSCLC 25.5% | HOP-92 NSCLC 57.8% | A549/ATCC NSCLC 16.6% | 786-0 renal 33.1%
active: NCI-H460 lung 5.11% | NCI-H522 lung -3.58% | COLO 205 colon -13.3%

CC(C)c1nc(N(C)S(C)(=O)=O)nc(-c2ccc(F)cc2)c1/C=C/C(=O)C[C@@H](O)CC(=O)O
inactive: NCI-H23 lung 99.8% | NCI-H226 lung 113% | NCI-H322M lung 90% | HOP-62 NSCLC 95.8% | NCI-H460 lung 108% | HOP-92 NSCLC 84.2% | NCI-H522 lung 71.4% | A549/ATCC NSCLC 89.5% | 786-0 renal 106% | COLO 205 colon 112%

CN(C)CC1C(=O)O[C@H]2[C@H]1CC/C(COC(=O)NCc1ccc(Cn3c(=O)sn(CCCI)c3=O)cc1)=C\CC[C@@]1(C)O[C@@H]21 (stereo not given in full)
inactive: NCI-H23 lung 55.3% | NCI-H322M lung 95.1% | HOP-62 NSCLC 83.8% | NCI-H460 lung 100% | A549/ATCC NSCLC 101%
active: NCI-H226 lung -27.4% | HOP-92 NSCLC -87.2% | NCI-H522 lung -84.3% | 786-0 renal -73.2% | COLO 205 colon -63%

CN(CCNc1ccc(C(=N)N)cc1)c1ccc(C(=N)N)cc1
inactive: NCI-H23 lung 81.3% | NCI-H226 lung 52.7% | NCI-H322M lung 71% | HOP-62 NSCLC 112% | NCI-H460 lung 47.9% | HOP-92 NSCLC 62.7% | NCI-H522 lung 87.6% | A549/ATCC NSCLC 41.9% | 786-0 renal 102% | COLO 205 colon 135%

CC(C)(C)c1ccc(C(=O)Nc2sc3c(c2C#N)CCC(=O)C3)cc1
inactive: NCI-H226 lung 15.4% | NCI-H322M lung 86.6% | HOP-62 NSCLC 49.7% | A549/ATCC NSCLC 14.4% | 786-0 renal 17.6%
active: NCI-H23 lung 5.23% | NCI-H460 lung 1.59% | HOP-92 NSCLC -25% | NCI-H522 lung -22.9% | COLO 205 colon -61.8%

Cn1ncc(CC(=O)O)c1-n1nnc2cc(Cl)ccc2c1=O
inactive: NCI-H23 lung 102% | NCI-H226 lung 95.2% | NCI-H322M lung 80.3% | HOP-62 NSCLC 105% | NCI-H460 lung 108% | HOP-92 NSCLC 105% | NCI-H522 lung 97.3% | A549/ATCC NSCLC 97.3% | 786-0 renal 96.6% | COLO 205 colon 118%
